# Screening results (PubChem)
# In the library only some 9.4% were active in any assay of this set; here they are far more common.
# NPC1 promoter act: activators of NPC1 promoter. 320,000 tested, 2.4% active. AID 485313. Huh7 NPC1 promoter luciferase reporter, 24 h. Potency, µM (highest dose often 9.22 µM), for the others: at the top dose activation, usual class: activators; also: % of control where 0% means no effect; nearly all actives have a fitted effect of over 60% in size
#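 Stably transfected Huh7 (NPC1 promoter→luciferase), 1500 cells/well in Opti-MEM + 10% FBS, 2 h settle, then compound 24 h at 37 °C. Luminescence after 10 min with Amplite reagent.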
# ELG1 repair inh: inhibitors of ELG1-dependent DNA repair in HEK293T cells; HEK293T ELG1-luciferase reporter, luminescence, 16 h; DNA damage induced by 5-fluorouridine; Potency, µM (titrated, usually from 46.1 µM), for the others: top-dose activity change, negative = inhibition, actives largely listed as inhibitors; 330,000 tested, 2.3% active; AID 504467; also: % is scaled to controls: 0 for no effect and ±100 for the full control effect; nearly all actives have a fitted effect of over 55% in size
#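 Overnight (16 hr) co-exposure of 2,000 cells/well to 5-fluorouridine and compound at 37 °C preceded detection. Luciferase was quantified via ONE-Glo luminescence; loss of signal denotes inhibition.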
# ELG1 genotox: induces genotoxicity in HEK293T cells with luciferase-tagged ELG1. HEK293T ELG1-luciferase reporter, luminescence, 16 h. Potency, µM (top dose mostly 46 µM), for the others: at the top dose activity change, positive = activation, usual class: activators. 330,000 tested, 1.3% active. AID 504466; also: % of control where 0% means no effect; nearly all actives have a fitted effect of over 60% in size
#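 Genotoxicity was scored as increased ELG1-luciferase reporter signal, measured by ONE-Glo luminescence (30 min, room temperature). Compound or vehicle exposure of the HEK293T reporter cells lasted 16 hr at 37°C.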
# FLuc modulator: counter-screen for miR-21 project: firefly luciferase inhibitors or activators. P08659. purified FLuc, Km substrates, luminescence inhibition. Potency, µM (titrated, usually from 57.5 µM), for the others: top-dose activity change, negative = inhibition, usual class: inhibitors. 360,000 tested, 6.9% active;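 also: plate controls were vehicle for no effect and reference inhibitor for full effect; nearly all actives have a fitted effect of over 55% in size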
# Target sequence (P08659 whole entry, looked up): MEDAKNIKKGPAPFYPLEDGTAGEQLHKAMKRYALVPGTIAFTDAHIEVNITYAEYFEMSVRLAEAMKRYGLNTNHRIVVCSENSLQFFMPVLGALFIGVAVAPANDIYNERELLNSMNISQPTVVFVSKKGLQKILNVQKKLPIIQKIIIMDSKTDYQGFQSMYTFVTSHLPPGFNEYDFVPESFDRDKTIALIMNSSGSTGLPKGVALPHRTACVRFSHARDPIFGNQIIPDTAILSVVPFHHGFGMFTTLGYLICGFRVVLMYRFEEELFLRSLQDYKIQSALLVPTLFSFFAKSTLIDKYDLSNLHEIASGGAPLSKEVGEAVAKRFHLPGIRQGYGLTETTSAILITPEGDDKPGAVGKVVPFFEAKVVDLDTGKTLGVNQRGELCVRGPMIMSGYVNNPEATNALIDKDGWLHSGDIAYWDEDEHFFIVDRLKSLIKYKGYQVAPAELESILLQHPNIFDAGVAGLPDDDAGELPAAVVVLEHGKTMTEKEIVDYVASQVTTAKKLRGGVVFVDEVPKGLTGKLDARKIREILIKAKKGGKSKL
#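 Purified P. pyralis luciferase (10nM final) with 10uM D-luciferin and 10uM ATP (Km levels) in 50mM Tris acetate pH 7.5, 10mM Mg acetate, 0.01% Tween-20, 0.05% BSA; qHTS 6-point titration, ~60 µM downward; luminescence read.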
# Rab9 prom act: Rab9 promoter activation; 320,000 tested, 2.8% active; Potency, µM (titrated, usually from 9.22 µM), for inactives: at the top dose activation, negative = inhibition, most hits filed as activators; Huh7 Rab9 promoter-luciferase reporter, luminescence, 24 h; also: % of control where 0% means no effect; nearly all actives have a fitted effect of over 60% in size
#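 Luminescence from Amplite-detected luciferase (10 minutes, ambient) reports Rab9 promoter activation. Before that, stable Rab9-luciferase Huh7 cells (1500/well, reduced-serum OP-MEM I plus 10% FBS) were exposed to compound for 24 hours at 37C.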
# SMN2 splice up: increases expression of the SMN2 splice variant | HEK293 SMN2-luciferase splicing reporter, luminescence, 30-36 h | Potency, µM (titrated, usually from 46.1 µM), inactives show top-dose activity change, positive = activation, usual class: activators | 210,000 tested, 2.8% active | AID 1458; also: % of control where 0% means no effect; nearly all actives have a fitted effect of over 55% in size
#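 HEK293 cells carry an SMN2 minigene-luciferase reporter in which exon 7 inclusion puts luciferase in frame. Cells were seeded at 2000 cells/well, attached for 10-12 hours, then exposed to compounds for 30-36 hours at 37C before ONE-Glo luminescence.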
# * hit, by the source's call; ? = inconclusive; . = not tested or not shown; [ ] = another dose, or the depositor's remark. Calls follow the shape of the dose curve; as a rule, active = well fitted curve in the direction sought with a large enough effect; inconclusive = small, poorly fitted or top-dose-only effect, or another doubt; inactive = no such curve, though single readings can be large; an effect the other way counts as inactive or inconclusive. Potency is read from the fitted curve at half-maximal effect.
SMILES,NPC1 promoter act,ELG1 repair inh,ELG1 genotox,FLuc modulator,Rab9 prom act,SMN2 splice up
Cc1ccc(-c2nnc(Nc3ccccc3)o2)cc1,?,?,0.146µM*,0.151µM*,0.126µM*,0.398µM*
CCOc1ccc(-c2cc(C(=O)NCCCN3CCCC3)c3ccccc3n2)cc1,2.1%,?,13.1%,12µM*,1.0%,.
Cc1ccc(NC(=O)Cn2cnc3sc(C)c(S(=O)(=O)N4CCN(c5ncccn5)CC4)c3c2=O)cc1F,.,.,.,-0.5%,.,-1.1%
COc1ccc2c(c1)c(=O)oc1c(C)c(OCc3cc(C(=O)O)oc3C)ccc12,-0.8%,9.6%,?,10.7µM*,11.6%,0.9%
CC(=O)c1ccc(NC(=O)NNS(=O)(=O)c2ccc([N+](=O)[O-])cc2)cc1,0.3%,-3.5%,1.1%,4.4%,11.0%,.
Cc1ccccc1OCC(=O)Nc1cccc(N(C)S(C)(=O)=O)c1,12.9%,?,3.8%,?,18.7%,22.7%
O=C(Nc1ccc(Cl)cc1)c1ccc(Br)cc1F,1.41µM*,?,3.26µM*,3.01µM*,1µM*,14.1µM*
Cc1cc2c([nH]c3ccccc32)c2c1OC(C)(C)C=C2,3.16µM*,?,?,10.7µM*,3.16µM*,.
COc1cc(-c2cc3n(C)c(C)c(CCC(=O)NC4CCC(C)CC4)c(=O)n3n2)cc(OC)c1OC (stereo not given),.,.,.,1.4%,.,.
CCCc1cc(=O)n2[nH]c(-c3ccc(Cl)cc3)cc2n1,?,?,?,15.1µM*,2.82µM*,.
CC(C)CC(=O)n1sc(NC(=O)c2ccccc2)nc1=O,-3.6%,?,-0.6%,21.3µM*,-5.6%,-6.2%
O=C(Nc1cccc(Cl)c1)c1cnn2cccnc12,?,?,?,7.57µM*,2µM*,10µM*
CCN1C=CC(=C2C(=O)c3ccccc3C2=O)C=C1,0.0002µM*,?,?,0.0849µM*,0.0003µM*,0.251µM*
COc1ccc(NC(=O)NNC(=O)c2ccc3ccccc3c2O)c(OC)c1,-3.8%,0.4%,4.8%,-2.1%,6.1%,.
Brc1ccc(Nc2c3c(nc4nncn24)CCC3)cc1,.,.,.,-5.2%,.,2.0%
Cc1ccc(S(=O)(=O)Nc2ccc3cn[nH]c3c2)cc1,-0.8%,0.6%,-0.5%,0.3%,-1.7%,.
CCOc1ccc(C(=O)N(Cc2ccc(C(C)C)cc2)Cc2ccco2)cc1,.,.,.,-19.1%,.,-11.4%
CCCCSc1nnc2c(n1)[nH]c1ccccc12,?,?,?,?,1.26µM*,3.55µM*
COC(=O)CC1C(=O)NCCN1C(=O)CSc1nc2ccccc2o1 (stereo not given),-4.9%,-15.8%,-3.2%,4.2%,-7.1%,0.3%
Nc1ccc2nc(-c3cccc(-c4nc5ccc(N)cc5[nH]4)c3)[nH]c2c1,-3.1%,5.8%,-4.5%,7.57µM*,-11.2%[1.84 µM],.
COc1ccccc1NC(=O)Nc1ccc2c(c1)OCCO2,18.9%,?,11.8%,12µM*,24.4%,?
Cc1cccc(OCC(=O)Nc2cccc(-c3nnc(-c4ccccc4)o3)c2)c1C,?,-5.7%,4.5%,1.7%,20.1%,10µM*
O=C(N/N=C/c1ccsc1)c1ccccn1,2.82µM*,?,?,15.1µM*,4.47µM*,.
COc1ccc(C(=O)Nc2ccc([N+](=O)[O-])cn2)c(OC)c1,1.12µM*,?,1.16µM*,0.301µM*,0.447µM*,.
COc1ccc(C(=O)COC(=O)c2cc(=O)[nH]c3ccccc23)c(OC)c1,3.16µM*,?,?,?,2.24µM*,.
SMILES,NPC1 promoter act,ELG1 repair inh,ELG1 genotox,FLuc modulator,Rab9 prom act,SMN2 splice up
Cc1ccccc1C(=O)Nc1cccc(OCc2cc(=O)n3cccc(C)c3n2)c1,.,.,.,-9.6%,.,.
Cc1ccc(S(=O)(=O)N2CCN(Cc3ccc4c(c3)OCO4)CC2)cc1,.,.,.,2.2%,.,-39.1%
CNC(=S)/N=C(/Nc1ccccc1)c1ccccc1,-2.0%,-8.9%,-7.0%,-19.3%,-4.6%,-17.2%
COc1ccc(OC)c(N/C=C/C(=O)c2ccccc2)c1,?,?,?,0.0675µM*,?,.
Cc1onc(-c2ccccc2Cl)c1C(=O)N1CCN(c2nc3ccccc3s2)CC1,-5.0%,13µM*,2.4%,0.1%,0.1%,-29.2%
O=C(c1ccccc1Br)N(Cc1ccccc1F)C1CCS(=O)(=O)C1 (stereo not given),.,.,.,0.5%,.,-6.8%
CCCCCc1ccc(OCCCC[n+]2cccc(C)c2)c(CCCCC)c1,-13.4%,-16.1%,-8.3%,-0.5%,-1.3%,.
O=C(NNC(=O)c1cc2ccccc2cc1O)Nc1ccc(Br)cc1,3.8%,-6.8%,-1.8%,?,8.0%,.
Fc1ccc(CNc2ncnc3c2cnn3-c2ccccc2)cc1,.,.,.,?,.,-17.1%
Cc1nc2ccc(NC(=O)CCS(=O)(=O)c3ccc(Cl)cc3)cc2s1,-1.2%,-12.6%,1.2%,-7.0%,1.4%,-44.1%
C=C(C(C)=O)C(O)c1ccc(Cl)cc1 (stereo not given),.,.,.,.,.,4.8%
O=[N+]([O-])c1cccc(/C=N/N2CCN(Cc3ccccc3)CC2)c1,29.8%,?,?,?,?,?
O=C(Nc1ccc2c(c1)CCC2)c1cc2ccccc2o1,1.26µM*,?,1.64µM*,1.35µM*,1.26µM*,12.6µM*
Cc1ccc(-c2cnc(-c3ccccc3C(=O)O)o2)cc1,?,?,?,13.5µM*,?,.
C/C(N)=C(/C#N)C(=O)COC(=O)c1cc2c(s1)CCC(C)C2 (stereo not given),-2.2%,?,?,16.9µM*,-2.3%,20.5%
O=C(Cc1c(Cl)cccc1Cl)OCc1ccccn1,25.1%,?,23.1µM*,?,25.3%,.
CC(C)/C=C1\CCc2c([nH]c3ccccc23)C1=O,11.7%,17.1%,-14.0%,?,?,.
CCSc1nnc(NC(=O)c2ccccc2)s1,3.55µM*,?,?,13.5µM*,3.16µM*,11.2µM*
Cc1ccc(CCNC(=O)CCCn2c(=O)c3ccccc3n(CC(=O)Nc3cc(Cl)ccc3C)c2=O)cc1,.,.,.,0.8%,.,24.3%
CC(CNC(=O)c1ccc2c(c1)nc1n2CCCCC1)c1ccccc1 (stereo not given),.,.,.,21.3µM*,.,.
O=C(O)c1cccc(NC(=O)c2ccccc2NC(=O)c2ccccc2F)c1,-2.3%,2.8%,-0.2%,10.7µM*,13.4%,.
COc1ccc(NS(=O)(=O)c2ccc3c(c2)CC(C)N3C(C)=O)c(OC)c1 (stereo not given),.,.,.,-6.5%,.,.
CC(=O)c1ccc(N2CCN(C(=O)c3cn(C)c(=O)c4c3c3ccccc3n4C)CC2)cc1,.,.,.,-2.9%,.,11.7%
O=S(=O)(Nc1cccc(-c2ccc(N3CCCCC3)nn2)c1)c1cccc(F)c1,.,.,.,2.39µM*,.,.
